Test system: Neuro-2a
Test: neurite formation score, plate-normalized to DMSO control mean 5.04 (score (0-8 scale)); higher = more or longer neurites
Conditions: 1 µM
Procedure: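 Neuro-2a mouse neuroblastoma cells in PLL-coated 96-well plates were pre-treated for 1 h in DMEM(+) with each kinase inhibitor at 1 µM, then switched to serum-free DMEM(-) with inhibitor to induce neurite outgrowth and fixed about 2-3 h later. Three blinded observers scored neurite formation from 0 (no neurites) to 8 (long neurites on almost all cells).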

Row | Compound | neurite formation score
1 | CC(C)(C)c1cc(C=C(C#N)C#N)cc(C(C)(C)C)c1O [Tyrphostin 9] | 4.96
2 | O=c1[nH]c2ccc(Cl)cc2c(N[C@@H]2CN3CCC2CC3)c1-c1nc2ccccc2[nH]1 | 5.96
3 | COc1ccc2c(c[n+](C)c3c4cc5c(cc4ccc23)OCO5)c1OC [Chelerythrine Chloride] | 4.57
4 | CCN1CCN(C(=O)Cc2ccc(Nc3ncc(F)c(Nc4ccc(C(=O)Nc5ccccc5Cl)cc4)n3)cc2)CC1 [Aurora A Inhibitor I] | 3.69
5 | O=c1[nH]c2ccccc2n1C1CCN(Cc2ccc(-c3[nH]c4cc5ncnc5cc4nc3-c3ccccc3)cc2)CC1 [AKT inhibitor VIII] | 4.91
6 | COC[C@H]1OC(=O)c2coc3c2[C@@]1(C)C1=C(C3=O)[C@@H]2CCC(=O)[C@@]2(C)C[C@H]1OC(C)=O [Wortmannin] | 4.63
7 | Cn1cc(C2=C(c3cn(C4CCN(Cc5ccccn5)CC4)c4ccccc34)C(=O)NC2=O)c2ccccc21 | 3.91
8 | COc1ccc(N(C(=O)Oc2c(C)cccc2C)c2ccnc(Nc3ccc(N4CCN(C)CC4)cc3)n2)c(OC)c1 | 3.88
9 | COc1cc([C@@H]2c3cc4c(cc3[C@H](O)[C@H]3COC(=O)[C@@H]23)OCO4)cc(OC)c1OC | 4.24
10 | CC(C)(C)c1cc(C=C(C#N)C#N)cc(Br)c1O | 4.24
11 | N#CC(C#N)=Cc1ccc(O)c(O)c1 | 4.91
12 | Cc1ccccc1-n1c(Cn2cnc3c(N)ncnc32)nc2cccc(C)c2c1=O | 5.21

— the supplement of paper PMC8047044
